{"source": "PubChem BioAssay (NCATS)", "key": {"[1]": {"test": "Primary qHTS for inhibitors of SARS-S pseudo-typed particle cell entry (AID 1479145); also: nearly all actives have a fitted effect of over 45% in size; also: potency is read from the fitted curve at half-maximal effect"}, "[2]": {"test": "Primary qHTS for Huh7 cytotoxicity: counterscreen for inhibitors of MERS-S pseudotyped particle cell entry (AID 1479147)"}, "[3]": {"test": "Primary qHTS for Vero E6 cytotoxicity: counterscreen for inhibitors of SARS-S pseudo-typed particle cell entry (AID 1479150); also: potency is read from the fitted curve at half-maximal effect"}, "[4]": {"test": "Primary qHTS for inhibitors of MERS-S pseudo-typed particle cell entry (AID 1479149); also: nearly all actives have a fitted effect of over 60% in size"}, "[5]": {"test": "Primary qHTS for inhibitors of La Crosse Virus (LACV) - induced cell death in SH-SY5Y cells (AID 1508616; active = well fitted inhibition curve with a large enough effect;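 also: top concentration of the series differs between compounds; higher means more rescue of cells from virus-induced death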)", "procedure,_shortened": "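Readout was luminescence from ATPLite 1step added after a 6-day LACV infection (0.01 MOI) of SH-SY5Y cells that had received pin-transferred compound 24 hr after seeding.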"}}, "note": "Results filed as inconclusive are left out. Where a call stands in place of a potency, no number is given. Activity calls are given as the source filed them. Unless noted, calls follow the shape of the full dose curve."}
{"compound": "CC(=O)Nc1c(I)cc(I)c(C(=O)O)c1I", "values": [{"measurement": "Potency", "setting": "[1]", "result": "inactive"}, {"measurement": "Potency", "setting": "[2]", "result": "inactive"}, {"measurement": "Potency", "setting": "[3]", "result": "inactive"}]}
{"compound": "CCn1cc(C(=O)O)c(=O)c2cc(F)c(N3CCNC(C)C3)c(F)c21", "note": "(stereo not drawn)", "values": [{"measurement": "Potency", "setting": "[1]", "result": "inactive"}, {"measurement": "Potency", "setting": "[2]", "result": "inactive"}, {"measurement": "Potency", "setting": "[3]", "result": "inactive"}]}
{"compound": "CCCCN(CCCC)CCCOC(=O)c1ccc(N)cc1", "values": [{"measurement": "Potency", "setting": "[1]", "result": "inactive"}, {"measurement": "Potency", "setting": "[4]", "result": "inactive"}, {"measurement": "Potency", "setting": "[3]", "result": "inactive"}]}
{"compound": "CC(=O)Nc1ccc(S(=O)(=O)Nc2cc(C)on2)cc1", "values": [{"measurement": "Potency", "setting": "[2]", "result": "inactive"}, {"measurement": "Potency", "setting": "[4]", "result": "inactive"}, {"measurement": "Potency", "setting": "[3]", "result": "inactive"}]}
{"compound": "CC(C(=O)O)c1ccc2c(c1)CC(=O)c1ccccc1S2", "note": "(stereo not drawn)", "values": [{"measurement": "Potency", "setting": "[1]", "result": "inactive"}, {"measurement": "Potency", "setting": "[2]", "result": "inactive"}, {"measurement": "Potency", "setting": "[3]", "result": "inactive"}]}
{"compound": "Cc1cc2nc3c(=O)[nH]c(=O)nc-3n(C[C@H](O)[C@H](O)[C@H](O)CO)c2cc1C", "values": [{"measurement": "Potency", "setting": "[2]", "result": "inactive"}, {"measurement": "Potency", "setting": "[4]", "result": "inactive"}, {"measurement": "Potency", "setting": "[3]", "result": "inactive"}]}
{"compound": "CCCOC(=O)c1ccccc1", "values": [{"measurement": "Potency", "setting": "[2]", "result": "inactive"}, {"measurement": "Potency", "setting": "[4]", "result": "inactive"}, {"measurement": "Potency", "setting": "[3]", "result": "inactive"}]}
{"compound": "Nc1cc(C(Cl)=C(Cl)Cl)c(S(N)(=O)=O)cc1S(N)(=O)=O", "values": [{"measurement": "Potency", "setting": "[1]", "result": "inactive"}, {"measurement": "Potency", "setting": "[2]", "result": "inactive"}, {"measurement": "Potency", "setting": "[3]", "result": "inactive"}]}
{"compound": "COc1cc(NS(C)(=O)=O)ccc1Nc1c2ccccc2nc2ccccc12", "values": [{"measurement": "Potency", "setting": "[1]", "result": "0.794 µM (active)"}, {"measurement": "Potency", "setting": "[3]", "result": "25.1 µM (active)"}]}
{"compound": "O=c1c(C2CC(c3ccc(-c4ccc(Br)cc4)cc3)Cc3ccccc32)c(O)sc2ccccc12", "note": "(stereo not drawn)", "values": [{"measurement": "Potency", "setting": "[1]", "result": "25.1 µM (active)"}, {"measurement": "Potency", "setting": "[2]", "result": "inactive"}, {"measurement": "outcome", "setting": "[5]", "result": "inactive"}]}
{"compound": "O=C(O)CCCC[C@@H]1SC[C@@H]2NC(=O)N[C@@H]21", "values": [{"measurement": "Potency", "setting": "[1]", "result": "inactive"}, {"measurement": "Potency", "setting": "[2]", "result": "inactive"}, {"measurement": "Potency", "setting": "[3]", "result": "inactive"}]}
{"compound": "COCCOC(=O)C1=C(C)NC(C)=C(C(=O)OC(C)C)C1c1cccc([N+](=O)[O-])c1", "note": "(stereo not drawn)", "values": [{"measurement": "Potency", "setting": "[1]", "result": "inactive"}, {"measurement": "Potency", "setting": "[2]", "result": "inactive"}, {"measurement": "Potency", "setting": "[3]", "result": "inactive"}]}
{"compound": "O=C1[O][Bi][O]c2ccccc21", "values": [{"measurement": "outcome", "setting": "[2]", "result": "inactive [at 0.573 µM]"}, {"measurement": "outcome", "setting": "[4]", "result": "inactive [at 0.573 µM]"}, {"measurement": "outcome", "setting": "[3]", "result": "inactive [at 0.573 µM]"}]}
{"compound": "CN1C[C@@H]2C[C@H]1CN2c1cc2c(cc1F)c(=O)c(C(=O)O)cn2C1CC1", "values": [{"measurement": "Potency", "setting": "[1]", "result": "inactive"}, {"measurement": "Potency", "setting": "[2]", "result": "inactive"}, {"measurement": "Potency", "setting": "[3]", "result": "inactive"}]}
{"compound": "C[C@H](NC(CCc1ccccc1)C(=O)O)C(=O)N1CCC[C@H]1C(=O)O", "note": "(stereo partly drawn)", "values": [{"measurement": "Potency", "setting": "[1]", "result": "inactive"}, {"measurement": "Potency", "setting": "[2]", "result": "inactive"}, {"measurement": "Potency", "setting": "[3]", "result": "inactive"}]}
{"compound": "Nc1ccc(S(=O)(=O)c2ccc(N)cc2)cc1", "values": [{"measurement": "Potency", "setting": "[1]", "result": "inactive"}, {"measurement": "Potency", "setting": "[2]", "result": "inactive"}, {"measurement": "Potency", "setting": "[3]", "result": "inactive"}]}
{"compound": "Nc1nc(N)nc(-c2cc(Cl)ccc2Cl)n1", "values": [{"measurement": "Potency", "setting": "[2]", "result": "inactive"}, {"measurement": "Potency", "setting": "[4]", "result": "inactive"}, {"measurement": "Potency", "setting": "[3]", "result": "inactive"}]}
{"compound": "CCc1oc2ccccc2c1C(=O)c1cc(I)c(O)c(I)c1", "values": [{"measurement": "Potency", "setting": "[2]", "result": "inactive"}, {"measurement": "Potency", "setting": "[4]", "result": "inactive"}, {"measurement": "Potency", "setting": "[3]", "result": "inactive"}]}
